Test results reported in PubChem BioAssay (Tox21).
Results filed as inconclusive are left out. The source made the active and inactive calls. The call rests on the fitted dose curve; in most records, active means well fitted cell-killing curve with a large enough effect in the repeat runs; inconclusive means weak or mixed curves, or effect the other way; inactive means flat fitted curve, though single readings scatter.
On the % scale 0 is the no-effect control and ±100 the full control effect.

Experiment: qHTS assay to identify small molecule that activate the aryl hydrocarbon receptor (AhR) signaling pathway - cell viability counter screen (AID 743086);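 further: HepG2 liver cells carrying the AhR DRE luciferase reporter; nearly all actives have a fitted effect of over 45% in size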
Conditions: HepG2-AhR-luc viability, CellTiter-Fluor, 24 h; series mostly up to 70.3 µM; viability change, negative = cytotoxic: at the top concentration
How it was run: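 HepG2-AhR-luc (HG2L7.5c1) cells, 4000/well, were preincubated 5 h at 37C, exposed to compound in qHTS format for 24 hr at 37C, then given CellTiter-Fluor for 30 min; viability was read as fluorescence in the reporter wells.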
With `C[Se]CCC(N)C(=O)O` (stereo not drawn) the “viability change, negative = cytotoxic” value was 2.46% (inactive). In the case of `O=C(CCCN1CCC(C(=O)c2ccc(F)cc2)CC1)c1ccc(F)cc1`, the “viability change, negative = cytotoxic” value was -1.76% (inactive). For `CNC(=O)c1c(I)c(C(=O)NCC(=O)Nc2c(I)c(C(=O)O)c(I)c(C(=O)NCCO)c2I)c(I)c(N(C)C(C)=O)c1I`, the “viability change, negative = cytotoxic” value was 12.7% (inactive). With `CN1CCCC(CN2c3ccccc3Sc3ccccc32)C1` (stereo not drawn) the “viability change, negative = cytotoxic” value was -28.7% (inactive). With `CC(=O)Nc1ccc(NC(=S)NC(=O)c2ccc(C(C)(C)C)cc2)cc1` the “viability change, negative = cytotoxic” value was -0.505% (inactive). For `C[C@]12CC[C@@H]3c4ccc(O)cc4CC[C@H]3[C@@H]1CC[C@@H]2OP(=O)(O)O`, the “viability change, negative = cytotoxic” value was 10.5% (inactive). With `CC1(C)[C@@H]2CC[C@@]1(C)[C@H](OC(=O)CSC#N)C2` the “viability change, negative = cytotoxic” value was -0.868% (inactive). In the case of `COCC(=O)Nc1cc(Sc2ccccc2)ccc1N=C(NC(=O)OC)NC(=O)OC`, the “viability change, negative = cytotoxic” value was 7.97% (inactive). With `CCN(CC)Cc1cc(Nc2ccnc3cc(Cl)ccc23)ccc1O` the “viability change, negative = cytotoxic” value was -8.49% [at 32.5 µM] (inactive). For `S=C1SCN(Cc2ccccc2)CN1Cc1ccccc1`, the “viability change, negative = cytotoxic” value was 19.6% (inactive). In the case of `CC(/C=C/C=C(\C)C(=O)O[C@@H]1O[C@H](CO[C@@H]2O[C@H](CO)[C@@H](O)[C@H](O)[C@H]2O)[C@@H](O)[C@H](O)[C@H]1O)=C\C=C\C=C(C)\C=C\C=C(/C)C(=O)O[C@@H]1O[C@H](CO[C@@H]2O[C@H](CO)[C@@H](O)[C@H](O)[C@H]2O)[C@@H](O)[C@H](O)[C@H]1O`, the “viability change, negative = cytotoxic” value was -3.86% (inactive). With `C[C@]12C=CC(=O)N[C@@H]1CC[C@@H]1[C@@H]2CC[C@]2(C)[C@@H](C(=O)Nc3cc(C(F)(F)F)ccc3C(F)(F)F)CC[C@@H]12` the “viability change, negative = cytotoxic” value was 12.5% (inactive). With `CC1(C)S[C@@H]2[C@H](NC(=O)C(C(=O)O)c3ccsc3)C(=O)N2[C@H]1C(=O)O` (stereo partly drawn) the “viability change, negative = cytotoxic” value was 16.4% (inactive).
